# This is one part of a sample in which the strongest signals are shown more often than they occur.
# B1: EUL D1A (Oryza sativa) (protein)
# chain: MFGFGHHHNQAPAAPSDPNQIFKIFCRANENYCLTVRDSAVVLAPVNPKDEHQHWFKDMRFSTKVKDGEGMPAFALVNKATGLAVKHSLGQSHPVKLVPFNPEYEDASVLWTESKDVGKGFRCIRMVNNTRLNLDAFHGDKDHGGVRDGTTVVLWEWCKGDNQSWKILPWGPEAHSSSPGAATACTIGGVPVHTVRVFSAAGEDYCLTVRNGTACLAPKNPRDDYQHWIKDMRHSNKIRDEEGYPAFALVNKVTGEAIKHSTGQGHPVKLVPYNPEYQDESVLWTESKDVGKGFRCIRMVNNIYLNFDAFHGDKDHGGIHDGTEIVLWKWCEGDNQRWKILPWILEQKLISEEDLNSAVDHHHHHH
# Tests used:
# Experiment in all cases: glycan array binding signal (z-score within array); higher = stronger binding
# Conditions in all cases: glycan notation: IUPAC condensed, linker removed
# Fuc(a1-2)Gal(b1-3)GalNAc = molecular target: Fuc(a1-2)Gal(b1-3)GalNAc
# How it was run: (§1)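 Glycan array data came from 3228 arrays in the Consortium for Functional Glycomics database, and only arrays with an available protein sequence were kept. Glycan names were put into IUPAC-condensed notation, and columns mapping to the same glycan were averaged. The binding signal is a within-array Z-score, averaged across arrays of one protein sequence run at different concentrations or buffers and across linkers. A negative Z-score can be read as non-binding.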
# [1] = molecular target: Fuc(a1-2)Gal(b1-3)GlcNAc(b1-3)[Neu5Ac(a2-6)Gal(b1-4)GlcNAc(b1-6)]Gal(b1-4)Glc
# How it was run: as §1
# [2] = molecular target: Fuc(a1-2)Gal(b1-3)GlcNAc6S
# How it was run: as §1
# [3] = molecular target: Fuc(a1-2)Gal(b1-3)[Fuc(a1-4)]GlcNAc(b1-2)Man(a1-3)[Fuc(a1-2)Gal(b1-3)[Fuc(a1-4)]GlcNAc(b1-2)Man(a1-6)]Man(b1-4)GlcNAc(b1-4)[Fuc(a1-6)]GlcNAc(b1-4)[Fuc(a1-6)]GlcNAc
# How it was run: as §1
# [4] = molecular target: Fuc(a1-2)Gal(b1-3)[Fuc(a1-4)]GlcNAc(b1-3)[Gal(b1-4)GlcNAc(b1-6)]Gal(b1-4)Glc
# How it was run: as §1
# [5] = molecular target: Fuc(a1-2)[Gal(a1-3)]Gal(b1-3)GlcNAc(b1-2)Man(a1-3)[Fuc(a1-2)[Gal(a1-3)]Gal(b1-3)GlcNAc(b1-2)Man(a1-6)]Man(b1-4)GlcNAc(b1-4)GlcNAc
# How it was run: as §1
# [6] = molecular target: Fuc(a1-2)[Gal(a1-3)]Gal(b1-3)GlcNAc(b1-2)Man(a1-3)[Fuc(a1-2)[Gal(a1-3)]Gal(b1-3)GlcNAc(b1-2)Man(a1-6)]Man(b1-4)GlcNAc(b1-4)[Fuc(a1-6)]GlcNAc
# How it was run: as §1
# [7] = molecular target: Fuc(a1-2)[Gal(a1-3)]Gal(b1-3)GlcNAc(b1-3)GalNAc
# How it was run: as §1
# [8] = molecular target: Fuc(a1-2)[Gal(a1-3)]Gal(b1-4)GlcNAc(b1-2)Man(a1-3)[Fuc(a1-2)[Gal(a1-3)]Gal(b1-4)GlcNAc(b1-2)Man(a1-6)]Man(b1-4)GlcNAc(b1-4)[Fuc(a1-6)]GlcNAc
# How it was run: as §1
# [9] = molecular target: Fuc(a1-2)[GalNAc(a1-3)]Gal
# How it was run: as §1
# [10] = molecular target: Fuc(a1-2)[GalNAc(a1-3)]Gal(b1-3)GlcNAc(b1-3)GalNAc
# How it was run: as §1
# [11] = molecular target: Fuc(a1-2)[GalNAc(a1-4)]Gal(b1-4)GlcNAc
# How it was run: as §1
# [12] = molecular target: Fuc(a1-3)[Gal(b1-4)]Glc6S
# How it was run: as §1
# Gal(a1-3)Gal(b1-4)GlcNAc = molecular target: Gal(a1-3)Gal(b1-4)GlcNAc
# How it was run: as §1
# Gal(b1-3)GalNAc(b1-3)Gal = molecular target: Gal(b1-3)GalNAc(b1-3)Gal
# How it was run: as §1
# [13] = molecular target: Gal(b1-3)[Fuc(a1-4)]GlcNAc(b1-2)Man(a1-3)[Gal(b1-3)[Fuc(a1-4)]GlcNAc(b1-2)Man(a1-6)]Man(b1-4)GlcNAc(b1-4)[Fuc(a1-6)]GlcNAc
# How it was run: as §1
# [14] = molecular target: Gal(b1-4)GlcNAc(b1-3)Gal(b1-4)GlcNAc(b1-3)Gal(b1-4)GlcNAc(b1-2)Man(a1-3)[Gal(b1-4)GlcNAc(b1-3)Gal(b1-4)GlcNAc(b1-3)Gal(b1-4)GlcNAc(b1-2)Man(a1-6)]Man(b1-4)GlcNAc(b1-4)GlcNAc
# How it was run: as §1
# [15] = molecular target: Gal(b1-4)GlcNAc(b1-3)Gal(b1-4)GlcNAc(b1-3)Gal(b1-4)GlcNAc(b1-2)[Gal(b1-4)GlcNAc(b1-3)Gal(b1-4)GlcNAc(b1-3)Gal(b1-4)GlcNAc(b1-6)]Man(a1-6)[Gal(b1-4)GlcNAc(b1-3)Gal(b1-4)GlcNAc(b1-3)Gal(b1-4)GlcNAc(b1-2)Man(a1-3)]Man(b1-4)GlcNAc(b1-4)[Fuc(a1-6)]GlcNAc
# How it was run: as §1
# [16] = molecular target: Gal(b1-4)GlcNAc(b1-3)Gal(b1-4)GlcNAc(b1-3)Gal(b1-4)GlcNAc(b1-3)Gal(b1-4)GlcNAc(b1-2)Man(a1-3)[Gal(b1-4)GlcNAc(b1-3)Gal(b1-4)GlcNAc(b1-3)Gal(b1-4)GlcNAc(b1-3)Gal(b1-4)GlcNAc(b1-2)Man(a1-6)]Man(b1-4)GlcNAc(b1-4)GlcNAc
# How it was run: as §1
# [17] = molecular target: Gal(b1-4)GlcNAc(b1-3)Gal(b1-4)GlcNAc(b1-3)Gal(b1-4)GlcNAc(b1-3)Gal(b1-4)GlcNAc(b1-2)[Gal(b1-4)GlcNAc(b1-3)Gal(b1-4)GlcNAc(b1-3)Gal(b1-4)GlcNAc(b1-3)Gal(b1-4)GlcNAc(b1-6)]Man(a1-6)[Gal(b1-4)GlcNAc(b1-3)Gal(b1-4)GlcNAc(b1-3)Gal(b1-4)GlcNAc(b1-3)Gal(b1-4)GlcNAc(b1-2)Man(a1-3)]Man(b1-4)GlcNAc(b1-4)[Fuc(a1-6)]GlcNAc
# How it was run: as §1
# [18] = molecular target: Gal(b1-4)GlcNAc(b1-3)Gal(b1-4)GlcNAc(b1-6)[Gal(b1-3)]GalNAc
# How it was run: as §1
# [19] = molecular target: Gal(b1-4)GlcNAc(b1-3)Gal(b1-4)[Fuc(a1-3)]GlcNAc(b1-3)Gal(b1-4)[Fuc(a1-3)]GlcNAc
# How it was run: as §1
# [20] = molecular target: Gal(b1-4)GlcNAc(b1-6)GalNAc
# How it was run: as §1
# [21] = molecular target: Gal3S(b1-4)[Fuc(a1-3)]Glc6S
# How it was run: as §1
# Gal6S(b1-4)GlcNAc = molecular target: Gal6S(b1-4)GlcNAc
# How it was run: as §1
# [22] = molecular target: GalNAc(b1-3)Gal(a1-4)Gal(b1-4)GlcNAc(b1-3)Gal(b1-4)Glc
# How it was run: as §1
# [23] = molecular target: GlcNAc(a1-4)Gal(b1-4)GalNAc
# How it was run: as §1
# [24] = molecular target: GlcNAc(a1-6)Gal(b1-4)GlcNAc
# How it was run: as §1
# [25] = molecular target: GlcNAc(b1-2)Man(a1-3)[GlcNAc(b1-2)Man(a1-6)]Man(b1-4)GlcNAc(b1-4)[Fuc(a1-6)]GlcNAc
# How it was run: as §1
# [26] = molecular target: GlcNAc(b1-3)Gal(b1-4)GlcNAc(b1-3)Gal(b1-4)GlcNAc(b1-3)Gal(b1-4)GlcNAc(b1-3)Gal(b1-4)GlcNAc(b1-2)Man(a1-3)[GlcNAc(b1-3)Gal(b1-4)GlcNAc(b1-3)Gal(b1-4)GlcNAc(b1-3)Gal(b1-4)GlcNAc(b1-3)Gal(b1-4)GlcNAc(b1-2)Man(a1-6)]Man(b1-4)GlcNAc(b1-4)[Fuc(a1-6)]GlcNAc
# How it was run: as §1
# [27] = molecular target: GlcNAc(b1-4)Gal(b1-4)GlcNAc
# How it was run: as §1
# [28] = molecular target: GlcNAc(b1-4)GlcNAc(b1-4)GlcNAc(b1-4)GlcNAc(b1-4)GlcNAc
# How it was run: as §1
# [29] = molecular target: Man(a1-2)Man(a1-6)[Man(a1-3)]Man(a1-6)[Man(a1-2)Man(a1-2)Man(a1-3)]Man
# How it was run: as §1
# [30] = molecular target: Man(a1-3)[Man(a1-6)]Man(a1-6)[Man(a1-3)]Man
# How it was run: as §1
# [31] = molecular target: Neu5Ac(a2-3)Gal(b1-3)GalNAc
# How it was run: as §1
# [32] = molecular target: Neu5Ac(a2-3)Gal(b1-3)GalNAc6S
# How it was run: as §1
# [33] = molecular target: Neu5Ac(a2-3)Gal(b1-3)GlcNAc(b1-6)GalNAc
# How it was run: as §1
# [34] = molecular target: Neu5Ac(a2-3)Gal(b1-4)GlcNAc(b1-6)[Neu5Ac(a2-3)Gal(b1-3)]GalNAc
# How it was run: as §1
# [35] = molecular target: Neu5Ac(a2-3)Gal6S(b1-4)[Fuc(a1-3)]GlcNAc
# How it was run: as §1
# [36] = molecular target: Neu5Ac(a2-6)Gal(b1-4)GlcNAc(b1-2)Man(a1-6)[GlcNAc(b1-2)Man(a1-3)]Man(b1-4)GlcNAc(b1-4)GlcNAc
# How it was run: as §1
# [37] = molecular target: Neu5Ac(a2-6)Gal(b1-4)GlcNAc(b1-6)[Gal(b1-3)]GalNAc
# How it was run: as §1
# [38] = molecular target: Neu5Ac(a2-8)Neu5Ac(a2-3)Gal(b1-3)GalNAc(b1-4)[Neu5Ac(a2-8)Neu5Ac(a2-3)]Gal(b1-4)Glc
# How it was run: as §1
# [39] = molecular target: Neu5Ac9Ac(a2-3)Gal(b1-3)GlcNAc
# How it was run: as §1
# [40] = molecular target: Neu5Ac9Ac(a2-6)Gal(b1-4)GlcNAc
# How it was run: as §1
# [41] = molecular target: Neu5Gc(a2-3)Gal(b1-3)[Fuc(a1-4)]GlcNAc
# How it was run: as §1
# [42] = molecular target: Neu5Gc(a2-8)Neu5Gc(a2-6)Gal(b1-4)GlcNAc
# How it was run: as §1
binder,measurement,setting,value
B1,glycan array binding signal (z-score),Fuc(a1-2)Gal(b1-3)GalNAc,-0.934
same,glycan array binding signal (z-score),[1],-0.444
same,glycan array binding signal (z-score),[2],0.203
same,glycan array binding signal (z-score),[3],2.92
same,glycan array binding signal (z-score),[4],1.23
same,glycan array binding signal (z-score),[5],0.066
same,glycan array binding signal (z-score),[6],-1.06
same,glycan array binding signal (z-score),[7],-0.79
same,glycan array binding signal (z-score),[8],0.315
same,glycan array binding signal (z-score),[9],-0.299
same,glycan array binding signal (z-score),[10],0.318
same,glycan array binding signal (z-score),[11],-0.759
same,glycan array binding signal (z-score),[12],1.6
same,glycan array binding signal (z-score),Gal(a1-3)Gal(b1-4)GlcNAc,-0.8
same,glycan array binding signal (z-score),Gal(b1-3)GalNAc(b1-3)Gal,-0.437
same,glycan array binding signal (z-score),[13],0.658
same,glycan array binding signal (z-score),[14],2.18
same,glycan array binding signal (z-score),[15],2.54
same,glycan array binding signal (z-score),[16],2.32
same,glycan array binding signal (z-score),[17],2.71
same,glycan array binding signal (z-score),[18],2.71
same,glycan array binding signal (z-score),[19],-0.649
same,glycan array binding signal (z-score),[20],0.031
same,glycan array binding signal (z-score),[21],2.51
same,glycan array binding signal (z-score),Gal6S(b1-4)GlcNAc,-0.407
same,glycan array binding signal (z-score),[22],-0.333
same,glycan array binding signal (z-score),[23],-0.573
same,glycan array binding signal (z-score),[24],2.67
same,glycan array binding signal (z-score),[25],2.33
same,glycan array binding signal (z-score),[26],1.58
same,glycan array binding signal (z-score),[27],-1.13
same,glycan array binding signal (z-score),[28],0.586
same,glycan array binding signal (z-score),[29],2.83
same,glycan array binding signal (z-score),[30],-0.067
same,glycan array binding signal (z-score),[31],-0.87
same,glycan array binding signal (z-score),[32],2.32
same,glycan array binding signal (z-score),[33],-1.15
same,glycan array binding signal (z-score),[34],2.69
same,glycan array binding signal (z-score),[35],-0.714
same,glycan array binding signal (z-score),[36],1.83
same,glycan array binding signal (z-score),[37],-0.319
same,glycan array binding signal (z-score),[38],0.293
same,glycan array binding signal (z-score),[39],-0.59
same,glycan array binding signal (z-score),[40],-0.088
same,glycan array binding signal (z-score),[41],0.008
same,glycan array binding signal (z-score),[42],-0.137

# Reference: the supplement of paper PMC8728848
